Experimental findings from PubChem BioAssay (NCI) are described below.

The panel holds about 83,000 compounds, 20% with a hit somewhere; the sample as a whole holds those more often.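 Testing used 96-well plates and a 48-hour single-concentration exposure. Example: -40 means 40% of the starting cells died.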 The source made the active and inactive calls.

The test deals with SK-OV-3 ovarian. Kind of test: NCI-60 one-dose screen, 48 h (100 = growth as untreated, 0 = no growth, -100 = all killed). The note with it: 10 µM. On the procedure: Growth inhibition of the SK-OV-3 human tumor cell line is measured as a screen for anti-cancer activity. Cells are grown in 96 well plates and exposed to the test compound for 48 hours. Compounds are tested at a single concentration, which is 10^-5 M for most compounds. The reported endpoint is percent growth (GI% or GIPRCNT), where numbers from 0 - 100% represent growth inhibition, and numbers from -100% - 0 represent cell death. For example, a value of 40 represents 60% growth inhibition. A value of 0 means no net growth occurred over the course of the experiment. A value of -40 indicates 40% of cells at the beginning of the experiment died by the end of the experiment. A value of -100 means all cells are dead at the end of the experiment.
NCI-60 Human Tumor Cell Lines Screen was performed using the standard one-dose NCI protocol, which is described in more detail at https://dtp.cancer.gov/discovery_development/nci-60/default.htm.
Compounds with GIPRCNT values below 10 were considered active. Activity score was based on GIPRCNT using the following formula: […]
Score is 0 for GIPRCNT values of 100 or above, 50 for GIPRCNT values of 0, and 100 for GIPRCNT values of -100.
Take `COc1ccc(Cn2cc(C#N)c(N)c2C(C)=O)c(OC)c1`: the growth was 99.8% (inactive).
In the case of `CCOC(=O)C1=C(N)N(c2ccc(C)cc2)C2=C(C(=O)CC(C)(C)C2)C1c1ccccc1Br` (stereo not given) it was 91.9% (inactive).
With `COc1ccc(C(=O)COc2ccc(NC(=O)Nc3ccc(Cl)c(C(F)(F)F)c3)cc2)cc1`, the growth is 41.8% (inactive).
Next, `COC(=O)CNC(=O)COc1c(OC)c(OC)cc2oc(-c3cccc(C(=O)Nc4ccc(Cl)cc4)c3)cc(=O)c12`: 82.2% (inactive); `COc1ccc(C2c3sc4ccc(C)cc4c3Oc3nc[nH]c(=O)c32)cc1` (stereo not given): 81.2% (inactive).
Next, `CC1[C@H]2[C@H](C[C@H]3[C@@H]4CC=C5c6sc(Nc7cccc(Cl)n7)nc6CC[C@]5(C)[C@H]4CC[C@@]32C)O[C@]12CC[C@@H](C)CO2` (stereo not given in full): 108% (inactive); `Cc1ccc2c(c1)C(=O)/C(=C/c1ccc([N+](=O)[O-])cc1)S2`: 87.4% (inactive); `COc1cccc(O)c1/C=C1\SCc2cc3c(OC)cccc3[o+]c21`: 118% (inactive).
For `C#C[C@]1(O)CC[C@H]2[C@@H]3CC=C4c5sc(Nc6ccc(C(F)(F)F)cn6)nc5CC[C@]4(C)[C@H]3CC[C@@]21C`, the growth was -4.49% (active).
In the case of `COc1cc(Nc2nc(O)c(/C=C3\C=Nc4ccccc43)s2)cc(OC)c1OC`, the growth is -59.3% (active).
In the case of `O=C(Nc1ccc(Oc2ncnc3scc(Nc4n[nH]c(=S)s4)c23)cc1)C1(C(=O)Nc2cccc(C(F)(F)F)c2)CC1` it was 93.7% (inactive).
Next, `COc1ccc(Cc2nn(CC(=O)N/N=C/c3ccc(Br)cc3)c(=O)c3c(C)noc23)cc1`: -30% (active); `COc1ccccc1-n1cc(C#N)c(N)c1C(=O)c1ccc(Cl)cc1Cl`: 14.9% (inactive); `O=C(O)CCN1C(=O)/C(=C/C=C/c2ccc([N+](=O)[O-])o2)SC1=S`: 63.5% (inactive).
On to `COc1cc(-c2nc3ccc(C)cc3[nH]2)ccc1OCc1nnc(-c2ccccc2Br)o1`, for which the growth was 75.1% (inactive).
Next, `O=C(c1ccc(F)cc1)C(c1c[nH]c2ccccc12)c1c[nH]c2ccccc12`: 99.9% (inactive); `COc1ccc(C2c3sc4ccc(C)cc4c3Oc3nc(N)nc(N)c32)cc1` (stereo not given): 89.3% (inactive); `CC(C)(C)c1cc(/C=C2\S/C(=N/c3ncn[nH]3)NC2=O)cc(C(C)(C)C)c1O`: 4.14% (active).
As to `CCn1c(SCC(=O)Nc2ccc(-c3nc4ccccc4[nH]3)cc2)nc2ccccc2c1=O`, the growth was -70.5% (active).
As for `O=C(c1ccccc1)c1ccc2nc(-c3ccccc3Br)[nH]c2c1`, the growth was 24% (inactive).
`Fc1ccc(/C=C/c2nc3ccccc3n3c(-c4ccc(Cl)cc4)nnc23)cc1`: the growth was 104% (inactive).
On to `O=C1S/C(=C\c2ccc([N+](=O)[O-])cc2)C(=O)N1CCN1CCCCC1`, for which the growth is 102% (inactive).
Next, `Cc1cc(N=C2NC(=O)/C(=C/c3cc(C(C)(C)C)c(O)c(C(C)(C)C)c3)S2)n[nH]1`: -27.9% (active); `O=C(Nc1ccc(OCc2ccc(Cl)cc2)cc1)Nc1ccc(Cl)c(C(F)(F)F)c1`: -18.9% (active); `O=C(Nc1ccc(OCc2ccc(F)cc2)cc1)Nc1ccc(Cl)c(C(F)(F)F)c1`: -26.5% (active).
Next, `Cc1ccc(-c2nc(C#N)c(S(=O)(=O)N3CCN(S(C)(=O)=O)CC3)o2)cc1`: 105% (inactive); `COc1ccc2[nH]cc(-c3nc(N)nnc3-c3cn(C)c4ncc(Br)cc34)c2c1`: 10.7% (inactive).
Take `CCOC(=O)c1ccc(NC(=O)CSC(CC(=O)c2sc(Nc3ccccn3)nc2C)c2ccccc2F)cc1` (stereo not given): the growth is 5.92% (active).
As for `CCOc1ccc(/C=N/NC(=O)Cn2nc(Cc3ccc(OC)cc3)c3onc(C)c3c2=O)cc1`, the growth was -26.6% (active).
In the case of `O=C(CSc1nc2ccccc2c(=O)n1-c1ccc(Cl)cc1)Nc1ccc(-c2nc3ccccc3[nH]2)cc1` it was 94.2% (inactive); in that of `Cc1ccc(S(=O)(=O)N2CCN(S(=O)(=O)c3oc(-c4ccccc4)nc3C#N)CC2)cc1`, 87.9% (inactive); in that of `Cc1cc(N=C2NC(=O)S/C2=C\c2ccc(F)cc2)n[nH]1`, 44.3% (inactive).
In the case of `C#CCOc1cc(N(CC)CC)ccc1C(C(=O)NC(C)(C)C)N(C(=O)C1CCc2cc(F)ccc2O1)c1ccc(F)cc1F` (stereo not given) it was 46.8% (inactive); in that of `Cn1cc(/C=C(/SS/C(=C/c2cn(C)c3cccc(C(=O)O)c23)C(=O)O)C(=O)O)c2c(C(=O)O)cccc21`, 114% (inactive).
Take `COc1cccc(C(=O)CSc2nc(-c3ccc(OCc4ccccc4)c(OC)c3)c(C#N)c(=O)[nH]2)c1`: the growth was 94.5% (inactive).
Regarding `COc1cc(C2CC(c3ccccc3)=Nc3c(N)nc(N)nc3N2)ccc1Oc1nc(NCCO)nc(N2CCOCC2)n1` (stereo not given), the growth is 115% (inactive).
Regarding `Cn1cc(-c2nc(N)nnc2-c2c[nH]c3ccccc23)c2cc(Br)cnc21`, the growth was 26.5% (inactive).
In the case of `Cn1cc(-c2cc3nc(-c4c[nH]c5ccccc45)cc(N)n3n2)c2cc(Cl)ccc21` it was -94.7% (active); in that of `C#C[C@]1(O)CC[C@H]2[C@@H]3CC=C4c5sc(Nc6ccc(N(C)C)cc6)nc5CC[C@]4(C)[C@H]3CC[C@@]21C`, -39.5% (active).
In the case of `COc1ccc(NCc2cn(-c3ccc(C(=O)O)cc3)nc2-c2ccc(F)cc2)cc1C(F)(F)F` it was 112% (inactive).
